From PubChem BioAssay AID1159580 (chemical genetic matrix, 2015)
Values joined by “and” are separate entries in the source; they are usually repeats but may differ in a detail not shown here. Identical values can stand only once. Screen size: about 5,500 compounds; about 2,000 (36%) were called active. Roughly 18% stayed inconclusive and do not appear here. Rule as the data show it: active = normalized growth mostly below about 0.91 (no sharp cut-off); inconclusive = no clear call, values can overlap the other calls; inactive = mostly above about 0.92. The list shows a part of the results. Where a structure was tested more than once in an assay, its records may differ in their call.

Assay: chemical genetic growth profiling, strain panel (AID 1159580);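 also: tested at 20 µM; growth read once vehicle control cultures reached saturation at 30 °C; 1 = growth at the plate median or of vehicle wells; lower values mean less growth of the strain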
Conditions: S. cerevisiae deletion strains, growth OD

Measured: normalized growth

O=C1CCc2cc(OCCCCc3nnnn3C3CCCCC3)ccc2N1
0.998 (inactive) and 0.252 (active): locus YJR075W, strain HOC1, stronger effect = lower value
active: locus YCL061C, strain MRC1 (second series), stronger effect = lower value 0.0772
inactive: locus YAL013W, strain DEP1, stronger effect = lower value 1 | locus YAL021C, strain ccr4, stronger effect = lower value 0.996 | locus YAL026C, strain drs2, stronger effect = lower value 1.01 | locus YAL030W, strain snc1, stronger effect = lower value 0.985 | locus YAL040C, strain CLN3, stronger effect = lower value 1.01 | locus YBL061C, strain skt5, stronger effect = lower value 0.991 | locus YBR009C, strain hhf1, stronger effect = lower value 0.989 | locus YBR021W, strain FUR4, stronger effect = lower value 1.03 | locus YBR023C, strain chs3, stronger effect = lower value 1 | locus YBR171W, strain sec66, stronger effect = lower value 0.981 | locus YBR229C, strain ROT2, stronger effect = lower value 1 | locus YBR231C, strain swc5, stronger effect = lower value 0.99 | locus YBR279W, strain paf1, stronger effect = lower value 0.989 | locus YCL011C, strain gbp2, stronger effect = lower value 0.995 | locus YCL016C, strain dcc1, stronger effect = lower value 1 | locus YCL029C, strain bik1, stronger effect = lower value 0.988 | locus YCL061C, strain MRC1, stronger effect = lower value 0.988 | locus YCL069W, strain vba3, stronger effect = lower value 0.982 | locus YCR088W, strain abp1, stronger effect = lower value 0.992 | locus YDL005C, strain med2, stronger effect = lower value 0.983 | locus YDL035C, strain GPR1, stronger effect = lower value 1.01 | locus YDL040C, strain nat1, stronger effect = lower value 0.988 | locus YDL074C, strain BRE1, stronger effect = lower value 1.03 | locus YDL101C, strain DUN1, stronger effect = lower value 1 | locus YDL134C, strain PPH21, stronger effect = lower value 1.01 | locus YDL185W, strain tfp1, stronger effect = lower value 0.993 | locus YDL192W, strain arf1, stronger effect = lower value 0.971 | locus YDR001C, strain nth1, stronger effect = lower value 0.998 | locus YDR069C, strain doa4, stronger effect = lower value 0.987 | locus YDR101C, strain arx1, stronger effect = lower value 0.977 | locus YDR137W, strain rgp1, stronger effect = lower value 0.894 | locus YDR150W, strain NUM1, stronger effect = lower value 1.01 | locus YDR159W, strain sac3, stronger effect = lower value 0.978 | locus YDR162C, strain NBP2, stronger effect = lower value 1.02 | locus YDR195W, strain ref2 0.958 | locus YDR297W, strain sur2, stronger effect = lower value 0.995 | locus YDR318W, strain mcm21, stronger effect = lower value 1 | locus YDR334W, strain swr1, stronger effect = lower value 0.999 | locus YDR335W, strain msn5, stronger effect = lower value 0.981 | locus YDR388W, stronger effect = lower value 0.99 | locus YDR392W, strain spt3, stronger effect = lower value 0.984 | locus YDR502C, strain sam2, stronger effect = lower value 1.02 | locus YEL003W, strain gim4, stronger effect = lower value 1 | locus YEL037C, strain rad23, stronger effect = lower value 0.999 | locus YEL061C, strain CIN8 (second series), stronger effect = lower value 0.998 | locus YEL061C, strain CIN8, stronger effect = lower value 1 | locus YER002W, strain NOP16, stronger effect = lower value 1.01 | locus YER015W, strain faa2, stronger effect = lower value 0.997 | locus YER016W, strain bim1, stronger effect = lower value 0.993 | locus YER110C, stronger effect = lower value 0.993 | locus YER111C, strain swi4, stronger effect = lower value 0.979 | locus YER155C, strain BEM2 (second series), stronger effect = lower value 0.965 | locus YER155C, strain BEM2, stronger effect = lower value 1.02 | locus YER167W, strain BCK2, stronger effect = lower value 1 | locus YFR010W, strain ubp6, stronger effect = lower value 0.991 | locus YGL078C, strain dbp3, stronger effect = lower value 1 | locus YGL086W, strain mad1, stronger effect = lower value 1 | locus YGL167C, strain pmr1, stronger effect = lower value 0.986 | locus YGL173C, strain kem1, stronger effect = lower value 0.986 | locus YGL227W, strain vid30, stronger effect = lower value 0.985 | locus YGL240W, strain doc1, stronger effect = lower value 0.959 | locus YGL248W, strain PDE1, stronger effect = lower value 1 | locus YGL253W, strain hxk2, stronger effect = lower value 1 | locus YGR078C, strain PAC10, stronger effect = lower value 1.02 | locus YGR135W, strain pre9, stronger effect = lower value 0.997 | locus YGR229C, strain SMI1, stronger effect = lower value 1.01 | locus YGR252W, strain gcn5, stronger effect = lower value 0.956 | locus YHR013C, strain ard1, stronger effect = lower value 0.99 | locus YHR027C, strain rpn1, stronger effect = lower value 0.998 | locus YHR030C, strain SLT2, stronger effect = lower value 1 and 0.979 | locus YHR079C, strain IRE1 (second series), stronger effect = lower value 0.995 | locus YHR079C, strain IRE1, stronger effect = lower value 0.986 | locus YHR094C, strain hxt1, stronger effect = lower value 0.993 | locus YHR129C, strain ARP1, stronger effect = lower value 1 | locus YHR142W, strain chs7, stronger effect = lower value 1 | locus YHR200W, strain rpn10, stronger effect = lower value 0.995 | locus YIL066C, strain RNR3, stronger effect = lower value 1.01 | locus YIL073C, strain SPO22, stronger effect = lower value 0.989 | locus YIL125W, strain kgd1, stronger effect = lower value 1.01 | locus YIR030C, strain dcg1, stronger effect = lower value 0.998 | locus YJL092W, strain hpr5, stronger effect = lower value 0.996 | locus YJL095W, strain BCK1 (second series), stronger effect = lower value 0.984 | locus YJL095W, strain BCK1, stronger effect = lower value 1.01 and 0.989 | locus YJL115W, strain asf1, stronger effect = lower value 0.999 | locus YJL129C, strain trk1, stronger effect = lower value 0.973 | locus YJL134W, strain LCB3, stronger effect = lower value 1 | locus YJL154C, strain vps35, stronger effect = lower value 0.993 | locus YJL164C, strain tpk1, stronger effect = lower value 1 | locus YJL166W, strain qcr8, stronger effect = lower value 0.979 | locus YJL168C, strain set2, stronger effect = lower value 0.992 | locus YJL187C, strain SWE1 (second series), stronger effect = lower value 1.01 | locus YJR043C, strain POL32, stronger effect = lower value 1.01 | locus YJR066W, strain TOR1, stronger effect = lower value 0.942
